14-3-3 Bad PPI: disrupts binding of bovine 14-3-3 zeta to phospho-Bad peptide. P63103. TR-FRET 14-3-3zeta/Dy647-pBad peptide displacement, 1 h. inhibition, % at 21.7 µM. 220,000 tested, 0.71% active;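 active = inhibition above about 70%, limit read from the data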;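 also: 0% = full 14-3-3 plus peptide FRET controls and 100% = background without 14-3-3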
Target sequence (P63103 whole entry, looked up): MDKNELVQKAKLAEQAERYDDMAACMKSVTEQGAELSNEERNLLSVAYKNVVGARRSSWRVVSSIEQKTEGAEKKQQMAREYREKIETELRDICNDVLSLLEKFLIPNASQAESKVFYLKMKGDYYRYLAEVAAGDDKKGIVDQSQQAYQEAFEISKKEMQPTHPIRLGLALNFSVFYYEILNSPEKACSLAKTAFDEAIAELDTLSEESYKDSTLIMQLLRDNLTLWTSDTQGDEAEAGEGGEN
Mcl1 Noxa PPI: disrupts binding of human Mcl-1 to Noxa peptide; Q07820; TR-FRET Mcl-1/Noxa peptide binding, 2 h; inhibition, % at 21.7 µM; 220,000 tested, 1.5% active; AID 1022;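 active = compounds that cut the protein-peptide binding signal by more than 50% relative to plate controls in a single-dose test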;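 also: His-tagged Mcl-1 with rhodamine Noxa BH3 peptide and terbium anti-His antibody; 0% = Mcl-1 plus Noxa peptide wells and 100% = peptide-only wells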
Mcl1-Bid inh: Mcl-1/Bid interaction inhibition; Q07820; TR-FRET Mcl-1/Bid-Dy647 peptide binding, 1536-well; inhibition, % at 21.7 µM; 220,000 tested, 0.97% active; AID 1021;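 active = compounds that cut the binding signal by more than half at the single screening dose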;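 also: His-tagged Mcl-1 with europium anti-His antibody binding Bid BH3 peptide; 0% = Mcl-1 plus peptide wells and 100% = peptide-only wells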
Mcl-1 Bim block: human Bim-Mcl-1 interaction inhibition; 190,000 tested, 0.1% active; inhibition, % at 10 µM; Bead-based flow cytometry, Bim peptide-Mcl-1 binding; in the data active = inhibition above about 40%;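 also: 0% = no compound tracer wells and 100% = peptide blocker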
MCL1 BIM primary: MCL1-BIM-BH3 interaction inhibition (human). GST-MCL1 / FITC-Bim-BH3 fluorescence polarization. inhibition, % at 10.9 µM. 320,000 tested, 0.68% active. AID 2057;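 active = inhibition above the mean inhibition of all tested compounds plus 3 SD, set per campaign, cut at about 40% in these data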;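 also: 0% = DMSO wells and 100% = unlabeled Bim-BH3 peptide control; higher means more loss of mP so more displacement of Bim peptide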
eIF4E 4G PPI: inhibitors of eIF4E and eIF4G interaction in translation initiation; TR-FRET eIF4E-eIF4GI(517-606) binding, 2 h; 220,000 tested, 0.37% active; inhibition, % at 21.7 µM;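 active = inhibition above about 30%, limit read from the data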;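 also: 0% = full FRET control wells and 100% = background wells lacking eIF4GI fragment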
Bcl-xL conf: counter-screen for MCL1 inhibitors: confirmation of human Bcl-xL inhibitors | shares compounds with MCL1 BIM primary | GST-Bcl-xL / FITC-Bim BH3 peptide FP binding | inhibition, % at 10.9 µM | 1,700 tested, 54% active | AID 2166;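 active = inhibition above a cutoff equal to the mean inhibition of all tested compounds plus 3 SD, cut at about 30% in these data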;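 also: 0% = DMSO wells and 100% = unlabeled Bim BH3 control peptide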
Target sequence (Q07817 whole entry, looked up): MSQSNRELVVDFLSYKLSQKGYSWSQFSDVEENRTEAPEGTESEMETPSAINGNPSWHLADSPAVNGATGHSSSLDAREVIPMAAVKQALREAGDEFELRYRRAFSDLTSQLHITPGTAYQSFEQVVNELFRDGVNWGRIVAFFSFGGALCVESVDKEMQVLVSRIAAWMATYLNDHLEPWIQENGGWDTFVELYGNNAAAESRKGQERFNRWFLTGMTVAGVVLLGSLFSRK
MCL1 BIM confirm: MCL1-BIM-BH3 interaction inhibition, confirmation; shares compounds with MCL1 BIM primary; GST-MCL1 / FITC-Bim-BH3 fluorescence polarization; inhibition, % at 10.9 µM; 1,700 tested, 61% active;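 active = inhibition above the average of all tested compounds plus 3 SD, cut at about 40% in these data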;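 also: 0% = DMSO wells and 100% = unlabeled Bim-BH3 control peptide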
* = called active by the depositor; . = not tested or not shown; + = active, no number. The list is not random: actives were taken first. Their share in the collection is about 2.6%.

SMILES	14-3-3 Bad PPI	Mcl1 Noxa PPI	Mcl1-Bid inh	Mcl-1 Bim block	MCL1 BIM primary	eIF4E 4G PPI	Bcl-xL conf	MCL1 BIM confirm
Cc1ccc2c(c1)Sc1c(ccc3ccccc13)N2	-5.1	39.6	-18.6	.	71.4*	2.9	79.6*	104.3*
CCOC(=O)C(NC(C)=O)(Nc1ccc(S(=O)(=O)Nc2cc(C)on2)cc1)C(F)(F)F (configuration not stated)	7.1	22.8	3.5	-1.0	1.5	3.2	.	.
CC(C)n1nc(C(=O)Nc2cccc(S(=O)(=O)N3CCOCC3)c2)c2ccccc2c1=O	.	.	.	.	6.0	.	.	.
CC(=O)[C@]1(O)Cc2c(O)c3c(c(O)c2[C@@H](O[C@H]2C[C@H](N)[C@H](O)[C@H](C)O2)C1)C(=O)c1ccccc1C3=O	.	.	.	.	+	.	+	+
COc1ccc(N2CCCC2)c(NC(=O)c2ccc([N+](=O)[O-])o2)c1	.	.	.	.	74.8*	.	13.8	3.5
O=C(Nc1ccncc1)c1ccc2ncsc2c1	.	.	.	.	-2.5	.	.	.
CCOc1cc(/C=C(/C#N)c2ccc(F)cc2)ccc1OCc1ccc(C(=O)O)o1	-3.9	9.1	26.2	-6.0	0.4	-3.3	.	.
CCOC(=O)c1sc(=S)n(-c2ccc3c(c2)OCO3)c1N	-1.0	-0.7	-23.2	-9.0	48.8*	23.9	13.6	8.4
O=C1NC(=S)SC1=C1CCCC1	-11.4	31.3	-5.5	-3.0	44.4*	-4.2	25.8	59.6*
CCCCOc1ccc(C2OC34CCCCC3C(C#N)(C#N)C2(C#N)C(=N)O4)cc1 (configuration not stated)	2.6	12.3	-35.1	0.0	166.0*	-6.8	51.7*	68.3*
COc1ccccc1NC(=O)CSc1sc2c(O)cc(=O)[nH]c2c1C#N	.	.	.	.	45.4*	.	16.3	27.4
O=C(CC1Nc2ccccc2NC1=O)c1ccccc1 (configuration not stated)	-15.7	-2.6	-102.8	-8.0	46.0*	-7.2	-10.9	-21.2
CCN(CC)c1ccc(NC(=O)CN2CCN(CC(=O)Nc3ccccc3OC)CC2)cc1	.	.	.	.	4.8	.	.	.
Cc1ccc(C(=O)C[n+]2cccc3ccccc32)cc1	15.9	-4.9	0.4	-2.0	-2.2	6.6	.	.
CC(=O)c1cc(-c2ccccc2)n(CC(=O)N2CCN(C3CCCC3)CC2)c1C	-5.2	-15.1	-32.4	-3.0	54.7*	-3.0	18.7	23.5
Cc1cccc(N2CSC3=C(C#N)C(c4ccc(C)o4)CC(=O)N3C2)c1 (configuration not stated)	13.4	107.5*	70.9*	-11.0	54.4*	15.6	4.7	34.7
CCOc1ccc(NC(=O)CN(C)C(=O)Cn2cnc3c2c(=O)n(C)c(=O)n3C)cc1OCC	.	.	.	.	-22.3	.	.	.
O=C(O)C1C2CCC(C2)C1C(=O)NCCc1ccccc1 (configuration not stated)	.	.	.	.	8.0	.	.	.
CC(C)(CC(=O)O)CC(=O)N1CCN(c2nc3cc(Cl)ccc3s2)CC1	.	.	.	.	3.2	.	.	.
COc1ccc(C(=O)Nn2c(C)nc3ccccc3c2=O)cc1[N+](=O)[O-]	.	.	.	.	-7.6	.	.	.
Cc1ccc(/C(O)=C2/C(=O)C(=O)N(c3ccccn3)C2c2cccc([N+](=O)[O-])c2)cc1 (configuration not stated)	.	.	.	.	1.1	.	.	.
O=C(c1ccccc1)c1ccc(O)cc1O	-0.8	7.0	-38.8	1.0	153.5*	-0.2	123.1*	137.0*
O=C(CN1CCN(c2ccccn2)CC1)N1c2ccccc2Sc2ccc(C(F)(F)F)cc21	60.7	29.7	41.4	0.0	2.9	1.2	.	.
COCCN(C(=O)COC(=O)c1cc2c(s1)CCC2)c1c(N)n(Cc2ccccc2)c(=O)[nH]c1=O	.	.	.	.	90.8*	.	39.8*	88.4*
O=C(CN1CCN(C(=O)c2ccc(-c3nc4ccccc4s3)o2)CC1)Nc1ccc(F)cc1	.	.	.	.	-5.4	.	.	.
SMILES	14-3-3 Bad PPI	Mcl1 Noxa PPI	Mcl1-Bid inh	Mcl-1 Bim block	MCL1 BIM primary	eIF4E 4G PPI	Bcl-xL conf	MCL1 BIM confirm
Nc1ccccc1N1CCN(C(=O)c2ccccc2)CC1	-6.8	14.6	-23.4	0.0	108.3*	-4.4	12.3	10.6
COC(=O)CCCC1=CC2=C(c3ccccc3)C(=O)C(C)(OC(=O)C3CCCC3)C(=O)C2=CN1CCN1CCOCC1 (configuration not stated)	-7.6	1.9	-113.8	.	153.9*	-0.6	68.1*	86.3*
CN(Cc1ccccc1)CC(O)COc1ccc(CNCCc2cccnc2)cc1 (configuration not stated)	-5.2	10.1	-23.2	-4.0	12.5	4.3	.	.
Cc1oc(-c2ccc(Cl)cc2)cc1C(=O)O	8.9	-12.3	-62.9	.	-0.2	4.6	.	.
Cc1ccc(NC(=S)NNc2ccc([N+](=O)[O-])cc2S(=O)(=O)Nc2ccccc2C(=O)O)cc1C	0.2	87.3*	45.1	-4.0	39.9*	11.3	22.3	39.4
[O-][n+]1c2ccccc2[n+]([O-])c2cc(O)ccc21	.	.	.	.	46.1*	.	44.5*	77.3*
Cc1c(NCc2nc3ccccc3[nH]2)c(=O)n(-c2ccccc2)n1C	-16.6	-28.4	-58.0	0.0	54.6*	7.8	41.2*	55.0*
CCOC(=O)CC1(c2ccccc2)CCOC(C)(C)C1 (configuration not stated)	-0.5	9.1	-30.4	3.0	6.8	2.2	.	.
CC(NC(=O)c1cc2sccc2n1C)c1ccc2c(c1)OCCO2 (configuration not stated)	23.3	32.4	7.6	-3.0	178.2*	2.2	1.1	3.7
Cc1ccc(CN(C)C(=O)CSc2nnc3n2CCCCC3)c(C)c1	.	.	.	.	-18.2	.	.	.
Cc1ccc(C)c(C(=O)COC(=O)c2ccccc2N2C(=O)C3C4CCC(C4)C3C2=O)c1 (configuration not stated)	10.6	4.8	1.9	-2.0	4.7	0.0	.	.
CCCCC1=CC2=C(c3ccco3)C(=O)C(C)(OC(=O)c3ccc(OC)cc3)C(=O)C2=CN1CCN1CCOCC1 (configuration not stated)	-5.5	36.3	-102.1	.	93.0*	-4.5	13.5	16.0
CCC(C)CCN1CCN=C1Nc1ccccc1 (configuration not stated)	.	.	.	.	-5.4	.	.	.
c1ccc(-c2cn3nc4c(nc3n2)CCCC4)cc1	-14.0	17.6	-7.7	1.0	130.0*	1.2	77.6*	97.4*
CC(=O)Nc1ccc(N2C(=O)c3cccc4c(O)ccc(c34)C2=O)cc1	.	.	.	.	+	.	+	+
O=C(O)CC(C(=O)O)N1C(=O)/C(=C/C=C/c2ccco2)SC1=S (configuration not stated)	74.4*	85.3*	-20.5	.	75.2*	32.1*	21.6	32.2

Compound activity from PubChem BioAssay.
